In PubChem BioAssay (NCI):
Compounds without any hit were thinned out: in the full panel of roughly 83,000, 20% have a hit.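 Testing used 96-well plates and a 48-hour single-concentration exposure. Example: -40 means 40% of the starting cells died.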 Values without a mark were called inactive. The source made the active and inactive calls. How the source made its calls: active means growth percent below 10; inactive means the rest.

How the values were obtained:
Experiment in all cases: NCI-60 one-dose screen, 48 h (100 = growth as untreated, 0 = no growth, -100 = all killed)
Conditions in all cases: 10 µM unless noted
[1] = system: SR leukemia
[2] = system: RPMI-8226 leukemia
[3] = system: OVCAR-8 ovarian
[4] = system: OVCAR-5 ovarian
[5] = system: OVCAR-4 ovarian
[6] = system: SK-OV-3 ovarian
[7] = system: IGROV1 ovarian
[8] = system: OVCAR-3 ovarian
[9] = system: NCI/ADR-RES ovarian
[10] = system: T-47D breast
[11] = system: BT-549 breast
[12] = system: MDA-MB-435 melanoma
[13] = system: SW-620 colon
[14] = system: MCF7 breast
[15] = system: HCT-116 colon
[16] = system: HCC-2998 colon
[17] = system: KM12 colon

SMILES | growth [1] | growth [2] | growth [3] | growth [4] [%] | growth [5] [%] | growth [6] [%] | growth [7] | growth [8] | growth [9] | growth [10] [%] | growth [11] | growth [12] | growth [13] | growth [14] | growth [15] | growth [16] | growth [17]
COc1ccc(-c2nn(-c3ccc(NC(=O)c4ccc(Cl)c(C(F)(F)F)c4)cc3)cc2-c2ccncc2)cc1Cl | 7.78% (active) | -38.2% (active) | 46.5% | 46.5 | 93.9 | 58.1 | 44.8% | 24% | 35.7% | 46.1 | 40.5% | 23.2% | 16% | 22.5% | 15.8% | 9.69% (active) | 14.8%
O=C(N/N=C/c1ccccc1O)c1ccccc1O | 17.1% | 37.4% | 25.1% | 55.3 | 24.3 | 47.7 | 24.3% | 39.8% | 21% | 25.7 | 34% | 63% | 41.4% | 11.1% | 26.7% | 43% | 33.5%
COc1cccc(-c2nc3sccn3c2-c2ccnc(NCCNC(=O)c3ccccc3)n2)c1 | 79.8% | 41.6% | 62.5% | 99.1 | 109 | 88.5 | 69.2% | 89.1% | 70.5% | 61.9 | 85.1% | 55.2% | 114% | 81.7% | 81.8% | 114% | 87.8%
O=C(Nc1cccc(-n2ccc3c(NC(=O)c4ccccc4)nccc32)c1)Nc1cc(C(F)(F)F)cc(C(F)(F)F)c1 | -14.9% (active) | -30.6% (active) | -32.1% (active) | 28 | 43.9 | 13.5 | 6.92% (active) | -26.9% (active) | -30.5% (active) | 55 | 2.85% (active) | -34.1% (active) | 21.2% | 13.6% | -15.8% (active) | 13.2% | -15.2% (active)
COc1ccc(/C=C/C(=O)c2ccc(-n3cc(CN4CCN(c5cc6c(cc5F)c(=O)c(C(=O)O)cn6C5CC5)CC4)nn3)cc2)cc1OC | -12.4% (active) | -15.8% (active) | 39.7% | 72.3 | 73.7 | 67.5 | -24.8% (active) | -16.1% (active) | 82% | 28.1 | 51% | 5.4% (active) | 9.41% (active) | 16.1% | -39.5% (active) | -39.7% (active) | 8.81% (active)
COC1OCC(OS(=O)(=O)c2ccc(C)cc2)C(OC(=O)c2ccccc2)C1OC(=O)c1ccccc1 (stereo unspecified) | 39.6% | 45.5% | 69.3% | 72.5 | 57 | 86.1 | 37.8% | -12.4% (active) | -6.71% (active) | 44.4 | 39.1% | -5.87% (active) | 19.5% | 22.6% | 32.4% | 56.9% | 30.7%
O=[N+]([O-])c1cccc(C2c3ccccc3Oc3ccccc32)c1 | 77.4% | 82.2% | 89.4% | 90.8 | 91 | 84.1 | 76.8% | 91.7% | 93.7% | 86.4 | 116% | 98.1% | 86.9% | 98.7% | 68.3% | 91.1% | 86.7%
Nc1nccc2c1ccn2-c1ccc(NC(=O)c2ccc(N3CCOCC3)c(C(F)(F)F)c2)cc1 | 14.9% | -29.9% (active) | 28% | 14.2 | 77.4 | 48.4 | 35.8% | 46% | 49.3% | 39 | 26.5% | -8.07% (active) | -32.8% (active) | -18.2% (active) | 4.53% (active) | 39.1% | -41.4% (active)
Cc1nc(-c2ccc(Cl)cc2)ccc1NC(=O)Nc1cccc(C(F)(F)F)c1 | 59.6% | 85.3% | 98.9% | 121 | 108 | 110 | 111% | 111% | 98.1% | 87.5 | 98.6% | 103% | 89.6% | 81% | 74.5% | 107% | 101%
COc1cc2nc(C(=O)N3CCCCC3)cc(Nc3ccccc3)c2cc1OC | 81.7% | 87.6% | 98.3% | 109 | 100 | 108 | 98.3% | 93.9% | 95.4% | 91.2 | 102% | 104% | 107% | 96.5% | 99.9% | 105% | 99.3%
O=C(Nc1ccc(-n2ccc3c(NC(=O)c4ccccc4)ncnc32)cc1)c1ccc(Cl)c(C(F)(F)F)c1 | -19.6% (active) | 6.7% (active) | 3.65% (active) | 52 | 17.1 | 65.6 | 15.3% | -3.5% (active) | 29.9% | 30.4 | 55.1% | 18.2% | -3.54% (active) | 12.5% | -32% (active) | 48.2% | 11.1%
O=C(Nc1ccc(-n2cc(-c3ccncc3)c(-c3ccc(O)c(Cl)c3)n2)cc1)c1cc(C(F)(F)F)cc(C(F)(F)F)c1 | 58.8% | 27.9% | 69.5% | 70.9 | 85.9 | 84 | 61.4% | 49.8% | 67.2% | 60.7 | 53.3% | 45.9% | 76.2% | 58% | 40.3% | 83.6% | 42.3%
O=C(NCCNc1nccc(-c2c(-c3cccc(O)c3)nc3sccn23)n1)Nc1cccc(C(F)(F)F)c1 | 59.2% | -4.81% (active) | 41.2% | 117 | 110 | 85 | 65.6% | 76.7% | 108% | 63.8 | 41.1% | -3.01% (active) | 30.3% | 55.6% | 56.8% | 23% | 14%
CCC(CC(C)C)Nc1ccc(NC(CC)CC(C)C)cc1 (stereo unspecified) | 48.9% | -5.42% (active) | 87.6% | 108 | 75.8 | 94.4 | 83.9% | -6.06% (active) | 96.6% | 69.2 | 97.1% | 107% | 84.2% | 89.5% | 59.2% | 95.6% | 63.2%
COc1cccc(-c2nc3sccn3c2-c2ccnc(NCCNC(=O)Nc3cccc(C(F)(F)F)c3)n2)c1 | 38.5% | 20.4% | 21.3% | 103 | 91.1 | 78.6 | 50.9% | 66.3% | 27.2% | 42.9 | 71.9% | 21.5% | 88.9% | 54.8% | 44.6% | 40.8% | 33.5%
COc1ccc(NC(=O)COCCOCCNC[C@@H]2C(=O)O[C@H]3[C@H]2CC/C(COC(=O)OC/C2=C/CC[C@@]4(C)O[C@H]4[C@H]4OC(=O)[C@@H](CN(C)C)[C@@H]4CC2)=C\CC[C@@]2(C)O[C@@H]32)c(O)c1C(N)=O | 0.464% (active) | 38.4% | 32.4% | 91 | 31.3 | 79.4 | 26.6% | 0.0325% (active) | 101% | 15.8 | 56.8% | 49.6% | -6.42% (active) | 19.4% | -38.6% (active) | 106% | 79.3%
O=C(Nc1ccc(-n2ccc3c(NC(=O)c4ccccc4)nccc32)cc1)c1cccc(C(F)(F)F)c1 | -2.23% (active) | 6.14% (active) | 30.4% | 52.5 | 108 | 36.2 | 33.3% | 20.9% | 19.8% | 58.3 | 29% | 11% | 19.2% | 24.3% | 12.8% | 44.2% | 20.4%
O=S1(=O)N(CCNc2nccc(-c3c(-c4cccc(O)c4)nc4sccn34)n2)CCN1Cc1ccccc1 | 55.4% | 47.4% | 48.3% | 113 | 110 | 52.9 | 51.9% | 64.9% | 74% | 50.8 | 69.9% | 45.9% | 74.4% | 59.5% | 45.9% | 109% | 47.6%
